# ssDAF-12 act: S. stercoralis DAF-12 activation, primary screen | HEK293 ssDAF-12/GRIP1 lit1-tk-luc reporter, luminescence; % of 3 µM dafachronic acid response | activation, % at 6.8 µM | actives 1% (n = 370,000) | AID 652126;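 active = activation above the mean over all tested compounds plus 3 SD, cut at about 0.9% in these data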;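 note: 0% = DMSO-only wells and 100% = 3 µM delta7-dafachronic acid wells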
# DAX1 inh-1: NR0B1 (DAX1) inhibition; P51843; HEK293 Gal4-DAX1 luciferase reporter, luminescence; inhibition, % at 6.75 µM; actives 0.99% (n = 340,000); AID 504766;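 active = inhibition above the mean over all tested compounds plus 3 SD, cut at about 4.2% in these data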;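 note: 0% = DAX1-transfected cells with DMSO and 100% = empty-vector control cells with DMSO; inhibition shows as a rise in luminescence from relieved DAX1 repression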
# Target sequence (P51843 207-470 limits assumed): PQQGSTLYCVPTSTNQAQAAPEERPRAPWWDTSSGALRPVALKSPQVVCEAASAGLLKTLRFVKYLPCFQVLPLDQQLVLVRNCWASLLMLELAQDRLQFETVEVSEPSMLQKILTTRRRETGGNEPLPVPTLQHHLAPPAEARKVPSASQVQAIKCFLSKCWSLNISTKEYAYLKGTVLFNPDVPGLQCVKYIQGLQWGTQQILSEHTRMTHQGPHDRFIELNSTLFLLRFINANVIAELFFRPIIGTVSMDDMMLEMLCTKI
# hgDAF-12 ag: agonists of H. glycines DAF-12 nuclear receptor. HEK293 GAL4-hgDAF12 UAS-luciferase reporter, agonist luminescence; normalized to butyrate control. activation, % at 6.8 µM. actives 1.8% (n = 370,000). AID 687014;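 active = activation above a cutoff set at the mean of all screened compounds plus 3 SD, cut at about 10% in these data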;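 note: 0% = DMSO wells and 100% = sodium butyrate wells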
# DAX1 inh-2: blocks DAX1 repression of SF-1 activated StAR promoter | inhibition, % at 6.8 µM | HEK293T StAR-luciferase reporter, SF-1/DAX-1 repression relief | actives 1.1% (n = 370,000);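 active = inhibition above the mean over all tested compounds plus 3 SD, cut at about 3.6% in these data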;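 note: 0% = DAX-1 cells with DMSO and 100% = cells lacking DAX-1 with DMSO; higher inhibition means more luminescence from relief of DAX-1 repression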
# hcDAF-12 act: activators of H. contortus DAF-12 nuclear receptor | HEK293 hcDAF-12 lit1-tk-luc reporter, luminescence; 0% DMSO, 100% Δ7-dafachronic acid | activation, % at 6.8 µM | actives 1.4% (n = 370,000) | AID 652067;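 active = activation above the mean of all tested compounds plus 3 SD, cut at about 5.5% in these data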;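 note: 100% = response to 3 µM Δ7-dafachronic acid high control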
# AHR activator: human AHR activation | activation, % at 5 µM | actives 2.5% (n = 320,000) | AHR-responsive luciferase reporter cells, luminescence | AID 2796 | P35869; in the data active = activation above about 47%;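 note: 0% = vehicle wells and 100% = reference agonist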
# * hit, by the source's call; nt = not tested or not shown. Compounds with a hit are over-represented: about 5.7% of the library has one in this group of screens.
SMILES,ssDAF-12 act,DAX1 inh-1,hgDAF-12 ag,DAX1 inh-2,hcDAF-12 act,AHR activator
COc1ccc(/C=C/CN2CCN(Cc3cccc(OC)c3)C(CCO)C2)cc1 (stereo not drawn),-1.7,4.2*,1.1,-0.6,0.6,4.6
C/C(=N\Nc1ccc2nncn2n1)c1ccc(Br)s1,-0.8,1.5,-0.9,-0.1,-0.2,77.8*
Cc1ccccc1NC(=O)Nc1cc(-c2ccccc2)nn1C,-1.3,6.6*,1.2,0.3,1.5,7.1
COc1ccc(NC(=O)CN2CCN(CC(=O)Nc3ccc(F)cc3F)CC2)cc1,-1.4,-1.1,-0.1,-0.2,0.6,nt
O=C(NC1CC(=O)c2sccc21)c1ccc(Cl)cc1Cl (stereo not drawn),-0.1,0.6,10.3,3.7*,1.4,8.6
COCCN1Cc2cc(C(=O)OC)c3c(c2C1=O)c1cc(OC)ccc1n3S(=O)(=O)c1ccc(F)cc1,-0.6,nt,-3.2,-0.4,-1.2,nt
CN(CCc1ccccc1)C1CCCN(S(=O)(=O)CC(F)(F)F)C1 (stereo not drawn),-0.9,0.0,1.1,-0.2,-2.4,0.8
COC(=O)C1=C(C)N(Cc2ccccc2C(F)(F)F)C(=NCc2ccc3c(c2)OCO3)NC1c1cccc(F)c1 (stereo not drawn),-1.4,nt,2.7,-0.8,-1.9,nt
CN1C2=NCCN2C(=O)c2ccccc21,0.0,-0.1,1.9,0.5,2.7,52.0*
CC(C)CCNC(=O)C(=O)Nc1ccccc1,-0.3,1.8,13.4*,3.1,1.5,2.2
Cn1c2ccc(CC(=O)O)cc2c2cc(CC(=O)O)ccc21,0.8,0.4,0.5,0.4,1.0,14.6
Cc1cc(C(=O)N/N=C/c2sccc2C)no1,-1.1,-0.6,5.7,-0.2,-2.2,7.4
CC(=O)Nc1ccc(-c2cc(C(=O)O)c3cc4ccccc4cc3n2)cc1,1.8*,1.3,3.0,-0.3,5.9*,nt
CCc1cc2c(=O)c(-c3cnn(-c4ccccc4)c3)c(C)oc2cc1OCC(=O)Nc1ccc(F)c(F)c1,1.9*,0.2,1.2,0.4,0.7,-3.2
CSC(=Nc1ccccc1)N=C(SCc1ccccc1)N(C)C,-1.8,-1.6,-4.4,-0.7,-2.9,nt
CCOC(=O)c1[nH]c2ccccc2c1NC(=S)Nc1ccccc1,2.0*,0.8,6.1,0.8,6.0*,49.4*
Cc1cccc(N2CCN(C(=O)CCC(=O)N3CC(C)Oc4ccc(C)cc43)CC2C)c1 (stereo not drawn),-1.3,1.0,2.7,0.8,-0.4,1.5
O=C(Nc1cccc(S(=O)(=O)NC2=NCCC2)c1)c1cnc(Cl)c(Cl)c1,-1.4,-0.7,-0.8,-0.6,3.0,2.8
Cc1ccc(S(=O)(=O)N(C)C)cc1NC(=S)Nc1cccc2ccccc12,-0.4,1.0,2.2,-0.5,4.2,58.9*
CCCC(C(=O)NCC1CCCO1)N(C(=O)CNS(=O)(=O)c1ccccc1)c1ccc(F)cc1 (stereo not drawn),-1.3,4.6*,-1.4,-0.4,-1.9,-1.8
Cc1[nH]c2ccccc2c1Cc1n[nH]c(=S)o1,-0.4,4.7*,5.9,0.1,1.8,0.3
COc1cc(Cl)c(S(=O)(=O)NCCCn2ccnc2)cc1Cl,-2.0,1.0,-0.6,-0.3,-1.8,1.2
Cc1cc(Oc2ccccc2)nc(N)n1,-1.3,0.5,1.7,0.8,-0.5,2.3
CC1CCCC(C)N1C(=S)SCC(=O)O (stereo not drawn),-1.4,2.5,-3.4,0.3,-1.6,-0.6
O=C1N(c2ccccc2)CCN1c1ccccc1,0.1,3.8,10.7*,1.9,5.1,8.0
SMILES,ssDAF-12 act,DAX1 inh-1,hgDAF-12 ag,DAX1 inh-2,hcDAF-12 act,AHR activator
C[C@H]1CN([C@@H](C)CO)C(=O)CCCn2cc(nn2)CO[C@@H]1CN(C)C(=O)Nc1ccc(C(F)(F)F)cc1,-1.3,1.3,-1.0,0.4,-0.8,nt
C[C@@H]1CN[C@@H](CCO)/C1=C\c1ccccc1,-0.3,1.2,3.4,-0.3,-1.7,nt
Cn1cc([C@]2(O)C(=O)Nc3ccc(Br)cc32)c2ccccc21,0.9*,nt,0.9,0.2,0.9,nt
CCOC(=O)c1oc2cc(O)c(CC)cc2c(=O)c1-c1cscn1,-0.5,-0.2,3.3,-0.1,0.2,46.8
Cc1ccc(Cl)cc1-c1cc(C(=O)Nc2ccc(F)cc2)[nH]n1,-1.2,nt,1.6,4.1*,-1.4,nt
CC1NC(=O)c2cc3ccccc3cc2-n2c1nc1cc(Cl)ccc1c2=O (stereo not drawn),1.1*,1.4,1.8,-1.3,3.0,nt
O=C(c1ccccc1)c1coc2ccc(O)c(Cl)c12,0.4,2.5,5.3,1.2,2.0,-1.0
Cc1ccc2nc(NC(=O)C3CCCN(S(=O)(=O)c4cnc[nH]4)C3)sc2c1 (stereo not drawn),-0.9,6.3*,8.4,3.0,3.4,20.2
COc1cccc(NC(=O)COc2ccc3c(c2)CCC3)c1,-0.8,0.0,4.5,0.9,0.0,2.1
O=C(Nc1ccc2ccccc2n1)Nc1ccccc1F,-1.0,-0.1,-1.0,-0.3,-1.0,12.6
COc1ccccc1CC(=O)Nc1ccon1,-0.9,0.5,-1.6,0.1,-1.1,-0.9
COc1ccc(CNC(=O)c2cn(Cc3ccc(OC(C)=O)cc3)c(=O)s2)cc1,-1.4,nt,1.1,0.3,0.1,nt
O=C(Nc1ccc(Cl)cc1Cl)NC1CCCC1,-0.8,-0.3,4.2,-0.1,1.0,52.9*
O=C(Nc1nnc([C@@H]2C[C@H](O)[C@@H](CO)O2)s1)Nc1cccc(Cl)c1Cl,-0.3,nt,8.2,0.5,1.3,nt
COc1ccccc1N1CCN(C(=O)c2cccc(S(=O)(=O)N3c4ccccc4CC3C)c2)CC1 (stereo not drawn),-0.1,-1.6,-0.5,0.8,-2.0,nt
COc1cccc(OCc2ccc(Cn3nc(NC(=O)NCCc4ccc(OC)c(OC)c4)c4ccccc43)cc2)c1,2.2*,nt,2.0,-0.1,5.8*,nt
O=C(Cc1ccccc1)c1ccc(N2CCOCC2)cc1,-0.6,1.1,11.1*,1.1,0.8,nt
COc1cc(OC)cc(C(=O)NC(=S)NCCc2ccccc2)c1,-1.6,1.4,-0.1,0.0,-1.5,69.1*
O=C(NC(=S)Nc1cccc(O)c1)c1ccco1,1.7*,3.7,9.5,1.0,0.5,-1.4
O=C1CCCN1CCC(=O)N1CCCC(CO)(Cc2ccccc2)C1 (stereo not drawn),0.3,1.9,6.8,0.5,2.8,6.0
Cc1cc(C)c2c(=N)c3ccccc3n(CCCCCCCCn3c4ccccc4c(=N)c4c(C)cc(C)nc43)c2n1,-1.4,1.1,0.7,-3.6,-1.5,nt
O=C(NCCC1=CCCCC1)C1CCN(S(=O)(=O)c2cccc(C(F)(F)F)c2)CC1,-1.3,-0.1,-4.1,0.3,-1.8,0.1
O=C(NCc1ccc(Cl)cc1)C1CCCN(c2cnccn2)C1 (stereo not drawn),-0.7,-1.1,0.6,0.1,-2.7,78.2*
C[C@]1(CC/C(=C/CO)CO)[C@H](C=O)CC[C@@]23COC(=O)C2=CCC[C@@H]31,0.7,nt,-1.6,-0.2,2.6,nt
C=CCn1c(C)cc(C2=NNC(=Nc3ccc(C)cc3)SC2)c1C,-0.3,-0.3,-1.3,0.0,1.6,7.5
COc1cc(/C=N/Nc2nc3ccccc3o2)cc(OC)c1O,-0.2,0.2,5.5,-0.1,1.2,14.8

# Bioassay records (PubChem)
